Test [1] is described as follows: qHTS for Inhibitors of the Functional Ribonucleoprotein Complex (vRNP) of Lymphocytic Choriomeningitis Arenaviruses (LCMV): Viability assay - alamar blue signal for LCMV Primary Screen (AID 1347085; calls by dose curve; tested in HEK293 reporter line; also: nearly all actives have a fitted effect of over 80% in size; also: potency is read from the fitted curve at half-maximal effect).
The target in test [2] is Nucleoprotein (Lymphocytic choriomeningitis virus (strain Armstrong)) (UniProt P09992). Briefly: qHTS for Inhibitors of the Functional Ribonucleoprotein Complex (vRNP) of Lymphocytic Choriomeningitis Arenaviruses (LCMV): LCMV Primary Screen - GLuc reporter signal (AID 1347086; calls by dose curve; also: nearly all actives have a fitted effect of over 70% in size; also: potency is read from the fitted curve at half-maximal effect).
Test [3] can be described thus: qHTS of pediatric cancer cell lines to identify multiple opportunities for drug repurposing: Primary screen for TC32 cells (AID 1347089). Also: nearly all actives have a fitted effect of over 60% in size. Also: potency is read from the fitted curve at half-maximal effect. Put shortly:
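TC32 cells, 500-1,000/well in growth medium, compound-treated 48 h at 37 °C; viability from CellTiter-Glo luminescence. Primary screen: MIPE 11-point (0.78 nM–46 µM final), NPC 8-point (0.59 nM–46 µM final); confirmatory at 11-point dilutions.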

A short description of test [4]: qHTS of pediatric cancer cell lines to identify multiple opportunities for drug repurposing: Primary screen for DAOY cells (AID 1347090). Also: nearly all actives have a fitted effect of over 55% in size. Also: potency is read from the fitted curve at half-maximal effect. Put shortly:
(§1)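 Viability measured as metabolically active cells via CellTiter-Glo luminescence following 48 hours of compound exposure, 11-point dilutions in confirmatory testing. 500-1,000 cells/well plated 5 hours before dosing; controls were DMSO and 2.3 µM bortezomib.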

Test [5] is described as follows: qHTS of pediatric cancer cell lines to identify multiple opportunities for drug repurposing: Primary screen for SJ-GBM2 cells (AID 1347091). Also: potency is read from the fitted curve at half-maximal effect. The method, boiled down: as §1
Test [6] can be described thus: qHTS of pediatric cancer cell lines to identify multiple opportunities for drug repurposing: Primary screen for A673 cells (AID 1347092). Also: nearly all actives have a fitted effect of over 45% in size. Also: potency is read from the fitted curve at half-maximal effect. Put shortly:
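A673 cells (500-1,000 cells/well) were treated 48 hours at 37 degrees C with compounds at 11-point (0.78 nM to 46 µM) or 8-point (0.59 nM to 46 µM) dilutions. Viability read by CellTiter-Glo luminescence; concentration-response curves fitted.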

The nature of test [7]: qHTS of pediatric cancer cell lines to identify multiple opportunities for drug repurposing: Primary screen for SK-N-MC cells (AID 1347093). Also: potency is read from the fitted curve at half-maximal effect. The method, boiled down:
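Metabolically active cells were quantified by ATP-dependent luminescence (CellTiter-Glo, 15 min at room temperature) following 48 h treatment. Cells had been plated at 500-1,000 per well and settled for 5 h beforehand.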

A short description of test [8]: qHTS of pediatric cancer cell lines to identify multiple opportunities for drug repurposing: Primary screen for BT-37 cells (AID 1347094). Also: potency is read from the fitted curve at half-maximal effect. Put shortly:
(§2)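 Phenotypic viability qHTS, 48 h compound exposure, CellTiter-Glo luminescence read-out; multi-concentration dosing so that potency and efficacy derive directly from the primary screen's curves.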

Test [9] is described as follows: qHTS of pediatric cancer cell lines to identify multiple opportunities for drug repurposing: Primary screen for NB-EBc1 cells (AID 1347095). Put shortly: as §2
The nature of test [10]: qHTS of pediatric cancer cell lines to identify multiple opportunities for drug repurposing: Primary screen for U-2 OS cells (AID 1347096). Also: nearly all actives have a fitted effect of over 50% in size. Also: potency is read from the fitted curve at half-maximal effect. Put shortly: (§3)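 Viability after 48 h compound treatment at 37C, 500-1,000 cells/well, read as ATP luminescence with CellTiter-Glo. Primary screens used 11-point (MIPE, 0.78 nM-46 µM) or 8-point (NPC, 0.59 nM-46 µM) final concentrations; follow-up screens used 11-point dilutions.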

A short description of test [11]: qHTS of pediatric cancer cell lines to identify multiple opportunities for drug repurposing: Primary screen for Saos-2 cells (AID 1347097). Also: nearly all actives have a fitted effect of over 40% in size. Also: potency is read from the fitted curve at half-maximal effect. The method, boiled down: as §2
Test [12] can be described thus: qHTS of pediatric cancer cell lines to identify multiple opportunities for drug repurposing: Primary screen for SK-N-SH cells (AID 1347098). Also: nearly all actives have a fitted effect of over 65% in size. Also: potency is read from the fitted curve at half-maximal effect. Put shortly: (§4)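 Cells (500-1,000/well) rested 5 h, then received compounds for 48 h; metabolically active cells were measured by CellTiter-Glo luminescence. Final concentrations spanned up to 46 µM (MIPE, 11-point) or 0.59 nM-46 µM (NPC, 8-point) in primary screens, 11-point in follow-ups.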

A short description of test [13]: qHTS of pediatric cancer cell lines to identify multiple opportunities for drug repurposing: Primary screen for NB1643 cells (AID 1347099). Also: nearly all actives have a fitted effect of over 50% in size. Also: potency is read from the fitted curve at half-maximal effect. Put shortly: as §2
A short description of test [14]: qHTS of pediatric cancer cell lines to identify multiple opportunities for drug repurposing: Primary screen for LAN-5 cells (AID 1347100). Also: potency is read from the fitted curve at half-maximal effect. The method, boiled down:
as §3

The nature of test [15]: qHTS of pediatric cancer cell lines to identify multiple opportunities for drug repurposing: Primary screen for BT-12 cells (AID 1347101). Also: nearly all actives have a fitted effect of over 25% in size. Also: potency is read from the fitted curve at half-maximal effect. The method, boiled down:
as §4

The nature of test [16]: qHTS of pediatric cancer cell lines to identify multiple opportunities for drug repurposing: Primary screen for Rh18 cells (AID 1347102). Also: nearly all actives have a fitted effect of over 65% in size. Put shortly: as §3
Test [17] in a line: qHTS of pediatric cancer cell lines to identify multiple opportunities for drug repurposing: Primary screen for OHS-50 cells (AID 1347103). Also: nearly all actives have a fitted effect of over 40% in size. Also: potency is read from the fitted curve at half-maximal effect. The method, boiled down:
as §4

Test [18] in a line: qHTS of pediatric cancer cell lines to identify multiple opportunities for drug repurposing: Primary screen for MG 63 (6-TG R) cells (AID 1347105). Also: nearly all actives have a fitted effect of over 50% in size. Also: potency is read from the fitted curve at half-maximal effect. Put shortly:
as §2

Test [19] is described as follows: qHTS of pediatric cancer cell lines to identify multiple opportunities for drug repurposing: Primary screen for control Hh wild type fibroblast cells (AID 1347106).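 Also: series mostly up to about 46 µM; a drop in luminescence marks cytotoxicity and a rise apparent proliferation; nearly all actives have a fitted effect of over 55% in size.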 The method, boiled down:
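Cells (500-1,000/well) in growth media were settled 5 h at 37 degrees C, then given compounds for 48 h. Viability was read as CellTiter-Glo luminescence. Primary runs used MIPE at 11 points (0.78 nM-46 µM) and NPC at 8 points (0.59 nM-46 µM); follow-ups used 11 points.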

The nature of test [20]: qHTS of pediatric cancer cell lines to identify multiple opportunities for drug repurposing: Primary screen for RD cells (AID 1347104). Also: nearly all actives have a fitted effect of over 55% in size. Put shortly: as §2

SMILES strings stand for the structures. Inconclusive results are not listed. The source made the active and inactive calls. Unless noted, calls follow the shape of the dose curve; as a rule, active = well fitted curve in the direction sought with a large enough effect; inconclusive = small, poorly fitted or top-dose-only effect, or another doubt; inactive = no such curve, though single readings can be large; an effect the other way counts as inactive or inconclusive.

Sequence of Nucleoprotein (Lymphocytic choriomeningitis virus (strain Armstrong)) (P09992 whole entry, looked up): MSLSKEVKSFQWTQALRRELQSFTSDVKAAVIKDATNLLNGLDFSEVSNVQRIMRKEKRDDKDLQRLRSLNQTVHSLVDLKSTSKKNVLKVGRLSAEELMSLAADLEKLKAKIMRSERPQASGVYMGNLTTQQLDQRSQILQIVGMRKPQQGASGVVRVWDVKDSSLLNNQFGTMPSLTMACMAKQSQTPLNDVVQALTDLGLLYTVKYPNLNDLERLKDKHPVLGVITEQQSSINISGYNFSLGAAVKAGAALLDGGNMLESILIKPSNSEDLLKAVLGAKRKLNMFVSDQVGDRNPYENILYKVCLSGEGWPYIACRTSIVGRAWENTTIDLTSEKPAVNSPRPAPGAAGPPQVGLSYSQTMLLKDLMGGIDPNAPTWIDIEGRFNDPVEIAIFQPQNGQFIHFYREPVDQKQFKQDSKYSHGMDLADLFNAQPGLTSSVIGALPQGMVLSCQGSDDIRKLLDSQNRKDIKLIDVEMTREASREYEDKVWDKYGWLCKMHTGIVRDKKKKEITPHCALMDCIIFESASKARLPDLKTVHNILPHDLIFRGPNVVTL

As to `COCCOCCO`, the Potency entry in test [1], in [2], in test [3], in test [4], in test [5] and in test [6] was “inactive” throughout. In addition, the Potency result in test [7], in test [8], in test [9], in [10], in [11] and in test [12] was “inactive” in each case. The Potency entry in test [13], in test [14], in [15], in test [16], in test [17] and in [18] was “inactive” in each case. Besides, the Potency entry in [19] was “inactive”.

`c1ccc2c(CN3CCNCC3)cccc2c1`: the Potency result in test [1], in test [2], in test [3], in [4], in test [5] and in [6] was “inactive” in each case. Moreover, the Potency result in test [8], in test [10], in test [11], in test [12], in [15] and in [16] was “inactive” each time. Besides, the Potency entry in [18] and in test [19] was “inactive” in each case. For the same compound, in test [7], the Potency is 29600 nM (active).

In the case of `CC1=NN=C(c2ccc(N)cc2)c2cc3c(cc2C1)OCO3`, the Potency result in test [1], in [2], in test [3], in [4], in test [5] and in test [6] was “inactive” in each case. The Potency entry in test [7], in test [8], in test [9], in test [10], in [11] and in test [14] was “inactive” each time. Besides, the Potency result in [15], in test [16], in test [17], in [20], in [18] and in [19] was “inactive” in each case.

For `O=[N+]([O-])c1ccc([As](=O)(O)O)cc1`, the Potency result in test [1], in test [2], in test [3], in [4], in [5] and in [6] was “inactive” throughout. The Potency entry in [7], in [8], in [10], in test [11], in test [12] and in [13] was “inactive” throughout. The Potency entry in test [14], in [15], in [16], in test [17], in test [20] and in test [18] was “inactive” each time. Besides, in test [19], the Potency entry is “inactive”.

As for `CSCC[C@@H](NC(=O)[C@@H](Cc1ccccc1)NC(=O)CNC(=O)CNC(=O)[C@@H](N)Cc1ccc(O)cc1)C(=O)O`, the Potency result in test [1], in [2], in test [3], in test [4], in [5] and in test [6] was “inactive” throughout. Also, the Potency entry in [7], in test [8], in test [9], in test [10], in test [11] and in test [12] was “inactive” each time. Moreover, the Potency entry in test [13], in test [14], in [15], in [16], in test [20] and in test [18] was “inactive” each time. Moreover, the Potency result in test [19] is “inactive”.

In the case of `CC(Cc1ccc(O)cc1)NCC(O)c1cc(O)cc(O)c1` (centres undefined), the Potency entry in [1], in test [2], in test [3], in test [4], in test [5] and in test [6] was “inactive” in each case. Besides, the Potency entry in test [7], in test [8], in test [9], in [10], in [11] and in test [12] was “inactive” each time. Also, the Potency result in test [13], in test [14], in test [15], in test [16], in test [17] and in test [18] was “inactive” throughout. Moreover, the Potency result in [19] is “inactive”.

`O=C(O)CCCOc1ccc(Cl)cc1Cl`: the Potency entry in test [1], in test [2], in test [3], in [4], in test [5] and in test [7] was “inactive” in each case. Also, the Potency entry in test [8], in [9], in test [10], in test [11], in test [13] and in test [14] was “inactive” throughout. In addition, the Potency result in test [15], in [16], in test [18] and in test [19] was “inactive” each time. In addition, the Potency in [6] is 313 nM (active).

`C[C@@H]1O[C@@H](O[C@@H]2C=C3CC[C@@H]4[C@@H](CC[C@]5(C)[C@H](c6ccc(=O)oc6)CC[C@@]45O)[C@@]3(C)CC2)[C@H](O)[C@H](O)[C@H]1O`: the Potency in test [1] was 54.4 nM (active); in [2], 76.9 nM (active); in test [3], 41.5 nM (active); in test [4] it was 14.8 nM (active); in [5], 8.3 nM (active); in test [6], 14.8 nM (active). The Potency in test [7] is 8.3 nM (active); in test [8] it was 9.7 nM (active); in [10], 23.5 nM (active); in test [11], 52.6 nM (active); in [12] it was 96.1 nM (active); in test [13], 83.3 nM (active). Moreover, the Potency was 14.8 nM (active) in [14], 19.3 nM (active) in test [15], 17.2 nM (active) in test [17] and 4.7 nM (active) in test [18].

With `OCCCBr`, the Potency result in test [1], in test [2], in [3], in [4], in test [5] and in test [6] was “inactive” each time. Besides, the Potency entry in test [7], in [8], in test [9], in test [10], in test [11] and in test [12] was “inactive” throughout. The Potency entry in test [13], in test [14], in test [15], in test [16], in test [18] and in [19] was “inactive” throughout.

As to `Cc1ccc(Cl)c(O)c1`, the Potency result in [1], in test [2], in test [3], in [4], in [5] and in [6] was “inactive” in each case. In addition, the Potency result in [7], in test [8], in test [10], in [11], in [12] and in test [13] was “inactive” throughout. Moreover, the Potency result in test [14], in test [15], in test [16], in test [17], in test [20] and in [18] was “inactive” throughout. Also, in [19], the Potency entry is “inactive”.

Values taken from PubChem BioAssay (NCATS).
